The test system of experiment [1] is TRPC4 beta (transient receptor potential cation channel C4), mouse. Nature of the experiment: activators of mouse TRPC4 channel, confirmation, cell-based, Fluo4 calcium, HEK293 TRPC4beta/mu-opioid, duplicates, 10 µM (AID 2426;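 active = fluorescence ratio normalized to control raised more than 50% in primary screen plus both repeat runs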). The note with it: Fluo4 calcium fluorescence, at 10 µM; active compounds read high.
Experiment [2] deals with transient receptor potential cation channel C4 beta (TRPC4), mouse. Nature of the experiment: activators of mouse TRPC4 channel, confirmation, cell-based, second round, Fluo4, HEK293 TRPC4beta/mu-opioid, 1 µM (AID 2461;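 active = primary screen active and over 50% activation in each of two duplicate runs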). The note with it: Fluo4 calcium fluorescence, at 1 µM; active compounds read high.
In experiment [3] the test system is TRPC4 (transient receptor potential cation channel C4 beta), mouse. The experiment can be described thus: positive allosteric modulators of mouse TRPC4, confirmation, cell-based, second round, Fluo-4, HEK293 TRPC4beta/mu-opioid, 1 µM (AID 2554;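 active = primary screen hit whose fluorescence ratio, in both repeats, exceeds the weak agonist control mean by 3 SD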). Particulars: DAMGO EC20, Fluo-4 calcium flux, at 1 µM; active compounds read high. For orientation: A change in cytosolic calcium serves as a functional read-out for many receptors and channels.

Experiment [4] relates to TRPC4 beta (transient receptor potential cation channel C4), mouse. The experiment can be described thus: positive allosteric modulators of mouse TRPC4, confirmation, cell-based, Fluo-4, HEK293 TRPC4beta/mu-opioid (AID 2555;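 active = primary screen hit whose calcium fluorescence ratio, in both repeats, exceeds the weak agonist control mean by 3 SD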). The note with it: DAMGO EC20, Fluo-4 calcium flux, at 10 µM; active compounds read high.
The target of experiment [5] is Short transient receptor potential channel 4 (Mus musculus) (UniProt Q9QUQ5). Nature of the experiment: inhibitors of mouse TRPC4 channel, confirmation, cell-based, Fluo4, HEK293 TRPC4beta/mu-opioid (AID 2636;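 active = calcium signal cut by more than 3 SD below the full-agonist control yet still positive, in both repeats and the earlier primary screen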). Particulars: DAMGO, Fluo4 calcium flux, at 10 µM; active compounds read high.
Short transient receptor potential channel 4 (Mus musculus), sequence (Q9QUQ5 whole entry, looked up): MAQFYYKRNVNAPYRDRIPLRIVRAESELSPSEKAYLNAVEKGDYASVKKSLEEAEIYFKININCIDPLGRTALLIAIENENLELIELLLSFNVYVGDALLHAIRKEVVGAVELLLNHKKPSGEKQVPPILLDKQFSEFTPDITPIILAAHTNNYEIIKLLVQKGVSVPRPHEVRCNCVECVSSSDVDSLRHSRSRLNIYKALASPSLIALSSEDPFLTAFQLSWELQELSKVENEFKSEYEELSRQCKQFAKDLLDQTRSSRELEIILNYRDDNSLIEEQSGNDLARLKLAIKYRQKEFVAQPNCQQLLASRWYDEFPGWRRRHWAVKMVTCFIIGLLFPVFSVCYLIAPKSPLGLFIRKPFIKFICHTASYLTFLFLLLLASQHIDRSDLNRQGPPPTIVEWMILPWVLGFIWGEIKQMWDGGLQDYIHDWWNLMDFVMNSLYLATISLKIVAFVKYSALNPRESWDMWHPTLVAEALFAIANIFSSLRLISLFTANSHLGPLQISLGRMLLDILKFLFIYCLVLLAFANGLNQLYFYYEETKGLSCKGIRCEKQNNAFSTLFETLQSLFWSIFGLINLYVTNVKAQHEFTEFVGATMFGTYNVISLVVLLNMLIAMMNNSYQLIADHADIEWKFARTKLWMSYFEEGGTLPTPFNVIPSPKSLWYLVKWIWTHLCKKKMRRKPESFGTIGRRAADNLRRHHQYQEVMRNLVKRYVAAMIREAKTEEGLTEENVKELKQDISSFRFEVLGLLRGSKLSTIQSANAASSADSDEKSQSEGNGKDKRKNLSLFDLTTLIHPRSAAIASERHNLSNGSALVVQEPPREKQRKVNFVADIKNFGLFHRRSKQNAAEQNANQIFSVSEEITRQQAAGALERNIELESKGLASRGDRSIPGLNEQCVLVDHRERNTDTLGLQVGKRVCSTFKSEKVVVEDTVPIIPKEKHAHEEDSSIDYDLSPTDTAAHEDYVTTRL
Experiment [6] has the same target. The experiment can be described thus: inhibitors of mouse TRPC4 channel, confirmation, cell-based, second round, Fluo4, HEK293 TRPC4beta/mu-opioid, 1 µM (AID 2637;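 active = calcium signal ratio cut to more than 3 SD under the fully stimulated control mean yet still positive, in both repeats and the primary screen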;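 as to inhibition: percent of integrated ratio relative to wells lacking test compound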). The note with it: Fluo4 calcium flux, DAMGO, at 1 µM; active compounds read high.
Experiment [7] has the same target. Nature of the experiment: mouse TRPC4 channel activators, dose response, cell-based, HEK293 TRPC4/mu-opioid, Fluo-4 calcium (AID 434937).
Experiment [8] has the same target. The experiment can be described thus: TRPC4 positive allosteric modulators, dose response, cell-based, HEK293 TRPC4/mu-opioid, Fluo-4 calcium, EC20 DAMGO (AID 434941;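 active = earlier screen potentiator hit that boosts the TRPC4 ion channel at some dose, with a dose response; inactive = no potentiation, no dose response, or not a prior hit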;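 also: calcium entry triggered by an EC20 dose of DAMGO at the co-expressed mu-opioid receptor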).
Experiment [9] concerns the target Short transient receptor potential channel 6 (Mus musculus) (UniProt Q61143). The experiment can be described thus: inhibition of mouse TRPC6 channel, confirmation, selectivity assay for TRPC4 inhibitor project, cell-based, HEK293, membrane potential dye, duplicate (AID 434948;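 active = active in primary screen and both duplicates, each dropping signal beyond three positive-control SD with fluorescence still positive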). Particulars: HEK293 TRPC6, membrane potential dye fluorescence, at 10 µM, stimulated with maximal-effect acetylcholine; active compounds read high.

For experiment [10] the target is unchanged. The experiment can be described thus: activation of mouse TRPC6 channel, confirmation, selectivity assay for TRPC4 activator project, cell-based, HEK293, membrane potential dye, duplicate (AID 434950;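 active = membrane potential signal rise above negative control mean plus 3 SD in both duplicates, also active in the earlier TRPC4 screen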). Particulars: HEK293 TRPC6, membrane potential fluorescence, at 10 µM; active compounds read high.
Experiment [11] shares this target. The experiment can be described thus: TRPC6 potentiation by TRPC4 potentiator hits, confirmation, selectivity assay for TRPC4 potentiator project, HEK293 cells, membrane potential dye, duplicate (AID 434952;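 active = compound raising the membrane signal above positive-control mean plus 3 SD in both repeats, and a primary screen hit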). The note with it: HEK293 TRPC6, membrane potential dye fluorescence, at 10 µM, maximal acetylcholine added after compound; active compounds read high.
Experiment [12] addresses Short transient receptor potential channel 4 (Mus musculus) (UniProt Q9QUQ5). The experiment can be described thus: calcium flux activators in TRPC4/5HT1a cells, counter-screen for TRPC4 activator project, cell-based, second counter screen, HEK293 TRPC4/5HT1a, Fluo-4 (AID 434977;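 active = calcium signal rise above buffer-control mean plus 5 SD in both duplicates, and also a hit in the primary screen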). Particulars: Fluo-4 calcium flux, at 10 µM; active compounds read high.
A short description of experiment [13]: calcium flux inhibitors in TRPC4/5HT1a cells, confirmation, counter-screen for TRPC4 inhibitor project, cell-based, second counter screen, HEK293 TRPC4/5HT1a, Fluo-4 (AID 434978;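 active = primary screen active whose calcium signal fell more than 3 SD beyond the full-serotonin control mean in both duplicate plates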;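 as to outcome: serotonin given first at submaximal then at maximal dose after compound preincubation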). Particulars: Fluo-4 calcium flux, at 10 µM, serotonin added to trigger calcium flux; active compounds read high.
The test system of experiment [14] is TRPC4 (mouse), co-expressed with 5HT1a in HEK293. Nature of the experiment: calcium flux potentiators in TRPC4/5HT1a cells, confirmation, counter-screen for TRPC4 potentiator project, cell-based, second counter screen, HEK293 TRPC4/5HT1a, Fluo-4 (AID 434979;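 active = signal rise over 3 SD above mean of control wells given weak agonist, in both repeats and first screen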). The note with it: Fluo-4 calcium flux, at 10 µM, serotonin added at its EC20 dose; active compounds read high.

The nature of experiment [15]: calcium flux activation in mu-opioid HEK293 cells, confirmation, counter-screen for TRPC4 activator project, cell-based, HEK293 mu-opioid receptor line (AID 449723;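 active = hit in primary screen, with calcium signal over 5 SD above buffer well mean in both duplicates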;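 also: counter screen cells carry the mu-opioid receptor alone and lack TRPC4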). The note with it: Fluo-4 calcium fluorescence, at 10 µM; active compounds read high.
Experiment [16] is described as follows: calcium flux enhancement in mu-opioid HEK293 cells, confirmation, counter-screen for TRPC4 allosteric potentiator project, cell-based, HEK293 mu-opioid receptor line (AID 449724;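 active = calcium signal rise more than 3 SD above the low-dose agonist control mean, in both duplicate plates and the primary screen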;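 also: HEK293 cells carrying mu-opioid receptor only with no TRPC4 channel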). The note with it: Fluo-4 calcium flux, at 10 µM, compound added before EC20 DAMGO stimulus; active compounds read high.

For part of these data: Potency and affinity values are given separately. Activity calls are given as the source filed them.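 The calls were made as follows, unless noted: active = primary screen activator hit with a dose response curve and TRPC4 channel activation at any tested dose; inactive = no activation, no dose response, or not a primary hit.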

Usually inhibition stands for the drop in the measured response relative to a control, in per cent.

Short transient receptor potential channel 6 (Mus musculus), sequence (Q61143 whole entry, looked up): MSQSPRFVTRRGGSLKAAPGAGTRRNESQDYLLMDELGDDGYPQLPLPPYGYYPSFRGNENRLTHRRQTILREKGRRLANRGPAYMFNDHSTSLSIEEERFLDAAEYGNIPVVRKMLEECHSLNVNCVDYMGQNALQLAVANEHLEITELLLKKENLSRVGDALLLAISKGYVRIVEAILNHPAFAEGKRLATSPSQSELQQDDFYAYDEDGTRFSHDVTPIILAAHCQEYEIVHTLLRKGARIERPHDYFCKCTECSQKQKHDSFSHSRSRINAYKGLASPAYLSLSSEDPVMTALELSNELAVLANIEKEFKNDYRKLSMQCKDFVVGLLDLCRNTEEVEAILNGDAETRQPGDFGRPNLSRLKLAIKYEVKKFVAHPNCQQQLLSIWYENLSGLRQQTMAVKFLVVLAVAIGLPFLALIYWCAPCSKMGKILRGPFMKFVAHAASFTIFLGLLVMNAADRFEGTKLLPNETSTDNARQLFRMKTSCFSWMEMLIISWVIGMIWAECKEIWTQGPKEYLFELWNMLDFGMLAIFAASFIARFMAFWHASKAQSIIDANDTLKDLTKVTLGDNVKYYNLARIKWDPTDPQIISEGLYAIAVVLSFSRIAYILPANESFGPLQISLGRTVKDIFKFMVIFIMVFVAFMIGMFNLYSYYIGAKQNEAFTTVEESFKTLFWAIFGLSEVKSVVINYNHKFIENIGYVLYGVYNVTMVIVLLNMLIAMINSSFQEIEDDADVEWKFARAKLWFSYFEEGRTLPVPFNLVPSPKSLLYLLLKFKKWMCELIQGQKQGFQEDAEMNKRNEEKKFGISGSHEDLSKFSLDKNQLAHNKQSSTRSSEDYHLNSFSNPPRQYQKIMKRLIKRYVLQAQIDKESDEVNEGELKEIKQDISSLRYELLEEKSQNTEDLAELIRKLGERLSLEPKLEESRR

On to `c1ccc2[nH]c(CCCCc3nc4ccccc4[nH]3)nc2c1`, for which the outcome in experiment [1], in [2], in experiment [3], in experiment [4], in [7] and in experiment [8] was inactive. In addition, the outcome in [9], in experiment [10], in [11], in experiment [12], in experiment [14] and in experiment [15] was inactive. For the same compound, in [16], the outcome was inactive. For the same compound, the inhibition in [5] is 85% (active); in experiment [6], 55% (active); in experiment [13], 40.6% (active).
As for `COc1cccc(C2=NN(C(=O)c3ccco3)C(c3ccco3)C2)c1` (stereo not given), the outcome in experiment [1], in [2], in experiment [3], in [4], in experiment [6] and in experiment [7] was inactive. Besides, the result in [8], in experiment [9], in experiment [10], in [11], in [12] and in [14] was inactive. Further, the outcome in [15] and in [16] was inactive. In addition, the inhibition in experiment [5] is 71% (active); in experiment [13], 20.6% (active).
Regarding `Cc1ccc(C(=O)C2=C(O)C(=O)N(Cc3cccnc3)C2c2ccc(Cl)c(Cl)c2)o1` (stereo not given), the outcome in [1], in experiment [2], in experiment [3], in experiment [4], in [6] and in experiment [7] was inactive. The result in experiment [8], in experiment [9], in [10], in [11], in [12] and in [14] was inactive. Moreover, the result in [15] and in [16] was inactive. Further, the inhibition in experiment [5] was 90% (active); in experiment [13] it was 32.8% (active).
`O=C(Nc1ccc(F)cc1)N1CCN2C(=O)c3ccccc3C12c1ccccc1` (stereo not given): the result in experiment [1], in [2], in experiment [3], in experiment [4], in experiment [6] and in experiment [7] was inactive. Also, the result in experiment [8], in experiment [9], in experiment [10], in [11], in [12] and in [13] was inactive. The result in experiment [14], in experiment [15] and in [16] was inactive. Moreover, the inhibition in experiment [5] is 68% (active).
`CC(C)=CCN1CCN(Cc2cccc3nonc23)CC1CCO` (stereo not given): the result in experiment [1], in experiment [2], in experiment [3], in experiment [4], in [6] and in [7] was inactive. For the same compound, the outcome in [8], in experiment [9], in experiment [10], in [11], in [12] and in experiment [14] was inactive. Besides, the outcome in [15] and in experiment [16] was inactive. Further, the inhibition in experiment [5] is 91% (active); in experiment [13], 33.3% (active).
Regarding `FC(F)Oc1ccccc1NC(=S)Nc1cccc(Cl)c1Cl`, the outcome in experiment [1], in [2], in experiment [3], in experiment [4], in experiment [7] and in [8] was inactive. For the same compound, the outcome in [9], in experiment [10], in [11], in [12], in [13] and in experiment [14] was inactive. Further, the result in [15] and in experiment [16] was inactive. Further, the figures for the inhibition in experiment [5] and in experiment [6] were 77% (active) and 45% (active), respectively.
`Cc1cc(-c2sccc2C)nc(-n2cccc2)n1`: the outcome in [1], in [2], in experiment [3], in [4], in [6] and in [7] was inactive. Besides, the outcome in experiment [8], in experiment [9], in experiment [10], in [11], in experiment [12] and in experiment [13] was inactive. Also, the outcome in experiment [14], in experiment [15] and in [16] was inactive. Moreover, the inhibition in [5] was 91% (active).
As for `c1ccc(CN2CCN(Cc3c[nH]c4ccccc34)CC2)cc1`, the outcome in [1], in experiment [2], in experiment [3], in [4], in experiment [6] and in experiment [7] was inactive. The result in experiment [8], in [9], in experiment [10], in [11], in experiment [12] and in [14] was inactive. Besides, the result in [15] and in experiment [16] was inactive. In addition, the inhibition in [5] was 88% (active); in experiment [13], 31.6% (active).
On to `Cc1[nH]n(C)c(=O)c1C(=O)c1c(-c2c(Cl)cccc2Cl)noc1C`, for which the outcome in experiment [1], in [2], in experiment [3], in [4], in [7] and in [8] was inactive. Besides, the call in [9], in experiment [10], in experiment [11], in experiment [12], in experiment [14] and in experiment [15] was inactive. Moreover, in [16], the result was inactive. In addition, the inhibition was 90% (active) in experiment [5], 42% (active) in experiment [6] and 27.3% (active) in experiment [13].
On to `Cc1ccc(C(C(=O)NC(C)(C)C)N(C(=O)CCC(=O)Nc2ccccn2)c2ccccc2F)cc1` (stereo not given), for which the outcome in experiment [1], in [2], in experiment [3], in [4], in experiment [6] and in experiment [7] was inactive. Moreover, the outcome in [8], in experiment [9], in [10], in experiment [11], in [12] and in [14] was inactive. Also, the outcome in [15] and in experiment [16] was inactive. The inhibition is 61% (active) in [5] and 28.9% (active) in [13].
For the compound `O=c1c2ccccc2nc(SCc2ccccc2)n1CC1CCCO1` (stereo not given), the result in experiment [1], in experiment [2], in [3], in [4], in experiment [6] and in experiment [7] was inactive. The result in experiment [8], in experiment [9], in [10], in experiment [11], in [12] and in experiment [14] was inactive. Further, the result in experiment [15] and in experiment [16] was inactive. The figures for the inhibition in experiment [5] and in experiment [13] were 54% (active) and 18.9% (active), respectively.
Take `CC12CCC(C/C1=N/OC(=O)c1cccc([N+](=O)[O-])c1)C2(C)C` (stereo not given): the result in [1], in [2], in experiment [3], in experiment [4], in experiment [7] and in [8] was inactive. Further, the compound was called inactive in experiment [9], in [10], in [11], in [12], in experiment [14] and in experiment [15]. In addition, the outcome in [16] was inactive. Further, the inhibition was 82% (active) in experiment [5], 40% (active) in [6] and 28.3% (active) in experiment [13].
For the compound `CCOC(=O)c1c(-c2cccc(C)c2)csc1NC(=O)C1CC=CCC1C(=O)O` (stereo not given), the outcome in [1], in experiment [2], in [3], in experiment [4], in experiment [6] and in experiment [7] was inactive. Also, the result in experiment [8], in experiment [9], in [10], in experiment [11], in experiment [12] and in experiment [14] was inactive. Also, the outcome in experiment [15] and in experiment [16] was inactive. The inhibition in [5] was 89% (active); in experiment [13], 46.1% (active).
Take `Nc1cc(=O)nc(SCC(=O)N2CCN(c3ccccc3)CC2)n1-c1ccc(F)cc1`: the result in experiment [1], in experiment [2], in [3], in experiment [4], in [7] and in experiment [8] was inactive. Moreover, the compound was called inactive in [9], in experiment [10], in [11], in experiment [12], in [14] and in [15]. Moreover, the outcome in experiment [16] was inactive. For the same compound, the inhibition is 95% (active) in [5], 45% (active) in experiment [6] and 43.7% (active) in experiment [13].
With `Cc1nc(N2CCN(c3ccccn3)CC2)c2c(C)c(C(=O)N3CCN(c4ccccc4F)CC3)sc2n1`, the outcome in [1], in [2], in [3], in [4], in experiment [6] and in experiment [7] was inactive. Also, the outcome in experiment [8], in experiment [9], in experiment [10], in [11], in [12] and in experiment [13] was inactive. The result in experiment [14], in [15] and in [16] was inactive. The inhibition in experiment [5] is 93% (active).

(Values after PubChem BioAssay.)
